Experimental data taken from PubChem BioAssay (NCI).
This is part of a sample that, as a whole, favours compounds with a hit. Of some 83,000 tested, about 20% had one in any assay.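 Percent growth is the endpoint: 0 to 100 indicates growth inhibition (40 means 60% inhibition), 0 means no net growth, and negative values indicate cell death.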 Unmarked numbers belong to inactive results. Active and inactive are the calls of the source. The calls were made as follows: active = growth percent below 10; inactive = the rest.

Key:
Experiment in all cases: NCI-60 one-dose screen, 48 h (100 = growth as untreated, 0 = no growth, -100 = all killed)
Conditions in all cases: 10 µM unless noted
SK-MEL-2 melanoma = tested on: SK-MEL-2 melanoma
EKVX NSCLC = tested on: EKVX NSCLC
SN12C renal = tested on: SN12C renal
UO-31 renal = tested on: UO-31 renal
TK-10 renal = tested on: TK-10 renal
ACHN renal = tested on: ACHN renal
CAKI-1 renal = tested on: CAKI-1 renal
A498 renal = tested on: A498 renal
CCRF-CEM leukemia = tested on: CCRF-CEM leukemia
MOLT-4 leukemia = tested on: MOLT-4 leukemia
SR leukemia = tested on: SR leukemia
RPMI-8226 leukemia = tested on: RPMI-8226 leukemia
OVCAR-8 ovarian = tested on: OVCAR-8 ovarian
OVCAR-5 ovarian = tested on: OVCAR-5 ovarian
OVCAR-4 ovarian = tested on: OVCAR-4 ovarian
SK-OV-3 ovarian = tested on: SK-OV-3 ovarian
IGROV1 ovarian = tested on: IGROV1 ovarian
OVCAR-3 ovarian = tested on: OVCAR-3 ovarian
HS 578T breast = tested on: HS 578T breast
NCI/ADR-RES ovarian = tested on: NCI/ADR-RES ovarian

Row | Compound | growth (SK-MEL-2 melanoma) | growth (EKVX NSCLC) | growth (SN12C renal) | growth (UO-31 renal) | growth (TK-10 renal) | growth (ACHN renal) | growth (CAKI-1 renal) | growth (A498 renal) | growth (CCRF-CEM leukemia) | growth (MOLT-4 leukemia) | growth (SR leukemia) | growth (RPMI-8226 leukemia) | growth (OVCAR-8 ovarian) | growth (OVCAR-5 ovarian) | growth (OVCAR-4 ovarian) | growth (SK-OV-3 ovarian) | growth (IGROV1 ovarian) | growth (OVCAR-3 ovarian) | growth (HS 578T breast) | growth (NCI/ADR-RES ovarian)
1 | CN(C)CCn1c2ccccc2c2nc3cc4ccccc4cc3nc21 | 60.1% | 36.8% | 32.3% | 12.3% | 53% | 7.52% (active) | 4.76% (active) | 80.8% | 18.3% | 7.22% (active) | 5.18% (active) | 14.4% | -46.8% (active) | 8% (active) | 48% | 45.5% | -9.73% (active) | 46.6% | 42.7% | -19.4% (active)
2 | CC12CC[C@@H]3[C@]4(C)COC(c5cn[nH]c5-c5ccc(Cl)cc5)O[C@@H]4CC[C@@]3(C)[C@@H]1CC(C1=CCOC1=O)O2 (stereo not given in full) | 29.7% | 36.1% | 48.5% | 21% | 35.3% | 33.8% | 49.8% | 85.6% | 32.8% | -16.8% (active) | 16.5% | 12% | 55.5% | 62.3% | 39.5% | 55% | 51% | 42.6% | 51% | 42.5%
3 | CC(=O)Nc1ccc(-c2nc3cc(-c4ccc(O)cc4)ccc3n2C)cc1 | 84.1% | 56.3% | 40.1% | 30.8% | 79% | 50.3% | 34.6% | 72.4% | 43.8% | 13.9% | 23.1% | 41.3% | 54.8% | 74.2% | 54.5% | 94.5% | 34.8% | 49% | 66.1% | 55.3%
4 | CC(C)c1sc(NC(=O)c2cc(NC(=O)c3cc(NC(=O)c4nccn4C)cn3C)cn2C)nc1C(=O)NCCCN(C)C | 80.8% | 105% | 85.7% | 98.1% | 97.9% | 108% | 102% | 116% | 19.3% | 65.8% | 17.5% | 104% | 81.2% | 105% | 75.3% | 60% | 82.5% | 70.9% | 90.3% | 111%
5 | Cc1ccccc1[C@H]1C(C(=O)c2ccc(Cl)cc2)C2(N[C@@H]1c1ccccc1)C(=O)Nc1ccc(Cl)cc12 (stereo not given in full) | -64% (active) | -20.6% (active) | -95.4% (active) | 0.337% (active) | 9% (active) | -9.02% (active) | 8.92% (active) | 50% | -14.9% (active) | -17.5% (active) | -23.6% (active) | -11.8% (active) | -69.2% (active) | -55.8% (active) | 11.2% | 1.06% (active) | 2.05% (active) | -52.4% (active) | 6.9% (active) | -65.7% (active)
6 | C=C1CCC2C3(C)COC(c4ccco4)OC3CCC2(C)C1CC(Sc1ccccc1)C1=CCOC1=O (stereo not given) | 80% | 105% | 21.4% | 51.8% | 123% | 70.3% | 88.2% | 137% | 0.425% (active) | 16.9% | 17.1% | 3.83% (active) | 4.17% (active) | 60.9% | 70.2% | 141% | 69.2% | 37% | 114% | -17.6% (active)
7 | O=C(Cn1c(/C=C/c2ccccc2)nc2ccccc2c1=O)Nc1ccc(Cl)cc1 | 114% | 98.6% | 19.2% | -24.6% (active) | -12% (active) | -65.6% (active) | 20.4% | -15.5% (active) | 85.6% | 86.9% | 87.6% | 86.8% | 58.3% | 68.7% | -22.4% (active) | 40.2% | 67.7% | 29.2% | 37.8% | 66.6%
8 | COc1ccc(C(=O)/C=C/c2ccc(OCc3ccc(F)cc3)c(OC)c2)cc1OC | 52.9% | 59.9% | -1.58% (active) | 21.5% | 39.6% | 28.5% | 32.6% | 94.7% | 7.26% (active) | 9.77% (active) | 7.52% (active) | 1.35% (active) | -7.27% (active) | 1.16% (active) | 17.3% | 40.2% | 17.5% | 18.2% | 84.7% | 11%
9 | COc1c(F)ccc(C(=O)Nc2ccc3nc(NC(=O)C4CCCN(S(=O)(=O)c5ccc(Br)s5)C4)sc3c2)c1F (stereo not given) | 81.8% | 81.2% | 85.9% | 77.6% | 116% | 77.2% | 82.6% | 104% | 75% | 48.5% | 44.3% | 46.7% | 94.9% | 105% | 67.9% | 109% | 81.5% | 85.8% | 58.8% | 84.8%
10 | COc1cccc(/C=C/c2nc3ccccc3c(=O)n2CC(=O)Nc2ccc(Cl)cc2)c1 | 111% | 109% | 39.2% | 16% | 32.2% | -1.49% (active) | 60.5% | 25.1% | 86.1% | 90.6% | 79.7% | 88.3% | 48.8% | 73.5% | -11.4% (active) | 76.8% | 77.3% | 35.5% | 32.8% | 69.3%
11 | C#CCOc1cc(N(CC)CC)ccc1C(C(=O)NC(C)(C)C)N(C(=O)C1CCc2cc(F)ccc2O1)c1ccc(Br)cc1 (stereo not given) | 110% | 55.3% | 76.9% | 51% | 116% | 83.2% | 58.7% | 135% | 63.6% | 21.8% | 54% | 44.7% | 89.3% | 87.1% | 82.3% | 95.3% | 80.2% | 107% | 88.3% | 89.4%
12 | C#CCOc1cc(N(CC)CC)ccc1C(C(=O)NC(C)(C)C)N(C(=O)C1CCc2cc(F)ccc2O1)c1ccc(F)cc1 (stereo not given) | -24.7% (active) | 37.8% | 48.9% | 30.4% | 68.7% | 33.5% | 30.7% | 78.5% | 40.4% | 9.55% (active) | 26.7% | 25.4% | 52.4% | 69.7% | 51% | 62.4% | 68.2% | 47.9% | 64.4% | 56.8%
13 | COc1ccc(-c2ccnc(SCc3cc4ccccc4[nH]c3=O)n2)cc1 | 67.2% | 69.8% | 49.1% | 68.4% | 85.2% | 74.4% | 55.1% | 93.2% | 48.1% | 11.1% | 14.9% | 65.5% | 56.3% | 82.1% | 41.5% | 82.4% | 75% | 81.6% | 48.2% | 26.9%
14 | Nc1nc(-c2ccccc2)c(N=Nc2ccc(Cl)cc2[N+](=O)[O-])s1 | 90.4% | 76.8% | 96% | 65.2% | 169% | 101% | 82.5% | 92% | 101% | 100% | 99.7% | 94.2% | 91.3% | 101% | 97.2% | 96.5% | 80.5% | 108% | 79.6% | 101%
15 | COc1ccc2c(c1)c(-c1cc(N)n3nc(-c4cn(C)c5ccccc45)cc3n1)cn2C | -92.4% (active) | -63.1% (active) | -59.6% (active) | -88.3% (active) | -79% (active) | -98.7% (active) | -77.4% (active) | -20.3% (active) | -24.3% (active) | 0.804% (active) | 6.15% (active) | -14.5% (active) | -94.4% (active) | -38.8% (active) | -64.2% (active) | -79.5% (active) | -40.3% (active) | -67.4% (active) | -20.7% (active) | -17.1% (active)
